Consider 65 compounds from PubChem BioAssay AID411 (National Center for Advancing Translational Sciences (NCATS), 2006).

Several values for one entry are separate records, joined by “and”; a condition that tells them apart may be missing. Equal entries are not always repeated. In all, about 72,000 compounds went through this assay and about 1,600 (2.2%) were called active. This is one part of a sample in which actives are shown more often than they occur. Values without a mark were called inactive. Calls come from the whole dose curve; as a rule, active = well fitted inhibition curve with a large enough effect; inconclusive = small, poorly fitted or top-dose-only effect; inactive = flat fitted curve, though single readings scatter.
% is set by controls: 0 for no effect and ±100 for the full control effect; potency is the fitted concentration of half-maximal effect.

Luciferin 4-monooxygenase (Photinus pyralis), sequence (P08659 whole entry, looked up): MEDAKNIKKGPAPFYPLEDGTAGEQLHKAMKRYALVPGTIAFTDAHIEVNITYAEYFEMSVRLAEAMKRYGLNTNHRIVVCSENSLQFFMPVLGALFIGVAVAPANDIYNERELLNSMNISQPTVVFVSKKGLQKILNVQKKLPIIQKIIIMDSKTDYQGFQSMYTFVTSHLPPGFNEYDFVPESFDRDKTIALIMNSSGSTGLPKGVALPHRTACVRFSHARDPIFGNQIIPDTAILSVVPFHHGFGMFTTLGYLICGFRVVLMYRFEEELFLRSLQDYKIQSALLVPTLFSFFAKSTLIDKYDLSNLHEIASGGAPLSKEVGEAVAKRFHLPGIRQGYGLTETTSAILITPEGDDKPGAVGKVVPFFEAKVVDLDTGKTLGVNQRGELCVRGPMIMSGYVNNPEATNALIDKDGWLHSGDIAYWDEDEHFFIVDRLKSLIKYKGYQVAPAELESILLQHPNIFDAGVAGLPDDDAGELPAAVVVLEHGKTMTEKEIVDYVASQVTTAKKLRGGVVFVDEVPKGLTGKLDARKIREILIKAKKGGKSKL

This test deals with Luciferin 4-monooxygenase (Photinus pyralis) (UniProt P08659). Description: qHTS Assay for Inhibitors of Firefly Luciferase. Note: nearly all actives have a fitted effect of over 40% in size. Particulars: purified firefly luciferase, luminescence, 8 min; series mostly up to 57.1 µM; activity change, negative = inhibition: at the top concentration. An outline of the steps:
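Compounds were tested as concentration series (qHTS) against purified P. pyralis luciferase with luciferin and 10 uM ATP in 50 mM imidazole pH 7.2, 50 mM KCl, 7 mM MgCl2, 0.01% Tween 20, 0.05% BSA. Luminescence was read after 8 min at ambient temperature.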
Background: In qHTS, concentration-response curves come from the screen itself.
With `COc1ccccc1Nc1ncc(C(C)=O)c(C)n1`, the “activity change, negative = inhibition” value is -24.1%.
On the same count and under the same terms, the value for `CCc1cccc(C)c1NC(=O)CSc1nnc(-c2ccco2)n1N` was 3.08%.
Same read-out and setting: in the case of `COCCCNC(=O)CSc1nc2ccc(N3CCOCC3)cc2c(=O)n1CCc1ccccc1` it was 0.796%.
On to `O=C1C[C@@H](O)[C@@H](O)[C@H]2[C@@H]3C(=O)N(Cc4ccc5c(c4)OCO5)C(=O)[C@@H]3CC[C@H]12`, for which the activity change, negative = inhibition was 1.52% [at 11.4 µM] and -0.708% [at 11.4 µM].
Still for that read-out and setting: in the case of `COc1ccc(NC(=O)c2cccc(NC(=O)c3ccco3)c2)c(OC)c1` it was -17.4%; in that of `c1ccc(COc2nsnc2N2CCOCC2)cc1`, -12.5%; in that of `Cc1cc(C)c2c(n1)nn1c(N3CCOCC3)cc(C)nc21`, 1.01%.
Same read-out and setting: in the case of `COCCNc1ccnc(-c2cccc(NS(C)(=O)=O)c2)n1` it was 0.411% [at 2.29 µM].
On the same count and under the same terms, in the case of `COc1ccc2[nH]c3cc4c(=O)c5cc(OC)ccc5[nH]c4cc3c(=O)c2c1` it was -0.432% [at 11.4 µM]; in that of `COc1c(Br)cc2c(C)c(C(=O)N3CCOCC3)oc2c1Br`, -0.12%; in that of `C=CCn1c(SCn2nnc3ccccc3c2=O)nnc1-c1ccc(Cl)cc1`, -0.689%.
`O=C(Oc1ccc(-c2nc(-c3ccccn3)no2)cc1)c1ccccc1`: the Potency is 2.51 µM (active).
On to `CCN1C(=O)/C(=C2\SC(N3CCCCC3)=NC2=O)c2ccccc21`, for which the Potency was 6.31 µM (active).
Consider `CC(C)Cc1cc(C(=O)Nc2cc(Br)ccc2O)no1`, for which the Potency is 12.6 µM (active).
In the case of `COc1cccc(OC)c1C(=O)Nc1nnc(C(C)C)s1`, the “activity change, negative = inhibition” value is 2.84%.
For `COc1ccc(OCC(=O)OCCN(C)C)cc1`, the activity change, negative = inhibition is -3.76% [at 25.5 µM].
The same measure, in the same setting: in the case of `CCOc1cc(NC(=O)c2ccco2)c(OCC)cc1NC(=O)COc1ccccc1` it was -1.31%; in that of `COC(=O)[C@@H]1CC[C@H](C)[C@@H](c2ccc(C)cc2)N1C(=O)c1ccc(/C=N\OC[C@@H](O)COCc2ccco2)cc1`, -0.535% [at 11.4 µM]; in that of `CC(C)(C)NC(=O)c1cc(NC(=O)c2ccco2)cc(NC(=O)c2ccco2)c1`, -5.21%.
For `CN1CCN(S(=O)(=O)c2ccc(NC(=O)c3ccco3)cc2)CC1`, the “activity change, negative = inhibition” value was 0.616%.
Still for that read-out and setting: in the case of `O=C(Nc1ccc2c(c1)OCCO2)c1ccncc1` it was -17.4%; in that of `O=C(Oc1ccccc1)c1ccc2nccnc2c1`, -17.8%.
Same read-out and setting: the value for `Cc1ccnc(N2CCCC(C(=O)Nc3cc(F)ccc3C)C2)n1` (stereo not given) was 2.9%; that for `CN(C)c1ccc(-c2nc(NCCN3CCOCC3)c3ccccc3n2)cc1` was -10.7% [at 2.29 µM].
On the same count and under the same terms, the value for `COc1ccc(C2CC(c3ccccc3)Nc3ncnn32)cc1` (stereo not given) was 2.52%; that for `O=C(NCCCNCc1ccccc1)c1ccc(/C=N/O)nc1` was 2.11%.
`CCc1nnc(NC(=O)c2cccs2)s1`: the “activity change, negative = inhibition” value is -7.96%.
The same measure, in the same setting: the value for `O=C(Nc1ncccn1)c1cccs1` was 1.5%; that for `CCOC(=O)c1[nH]c2ccc(OC)cc2c1NC(=O)N1CCOCC1` was 2.51%.
As to `CCOC(=O)C1=C(C)NC(=O)N(C(C)=O)C1c1ccc(Cl)cc1` (stereo not given), the “activity change, negative = inhibition” value was 1.78%.
Same read-out and setting: in the case of `Cc1ccc(C(=O)COc2cccc(NC(=O)c3ccco3)c2)cc1` it was -18.4%; in that of `CCOC(=O)c1nnn(-c2nonc2OC)c1-c1ccccc1`, 1.47%.
As to `Cc1cccc(NC(=O)COc2ccc(Br)cc2C)n1`, the Potency is 10 µM (active).
`Cc1ccc2oc(=O)c3cnn(CC(=O)N4CCCCCC4)c3c2c1`: the “activity change, negative = inhibition” value was 0.564%.
With `O=C(Nc1ccncc1)c1cc2ccccc2o1`, the Potency was 20 µM (active).
In the case of `O=C(O)C1CC=CCC1C(=O)NCCc1ccccc1` (stereo not given), the “activity change, negative = inhibition” value is -0.736%.
On the same count and under the same terms, the value for `COC(=O)c1cc(Cl)c(NC(=O)c2ccco2)cc1OC` was -0.363%; that for `C[N+](C)(C)CCCCCNCC12CC3CC(CC(C3)C1)C2` was 1.32%; that for `CCn1c(=N)n(CC(=O)c2cccc(OC)c2)c2ccccc21` was -14.7%.
Consider `CC1CCC(NC(=O)c2ccc(N3CCCC3=O)cc2)CC1` (stereo not given), for which the “activity change, negative = inhibition” value was -12.8%.
Still for that read-out and setting: in the case of `O=C(O)c1ccc(NC(=O)c2cccs2)cc1` it was 1.11%; in that of `CCOc1ccc(N=C2SC(C(=O)O)CC(=O)N2C)cc1` (stereo not given), -2.63%.
With `O=C(Nc1ccc(Cl)cn1)Nc1cccs1`, the “activity change, negative = inhibition” value was -15.8%.
Same read-out and setting: in the case of `CCCC(=O)N(CCc1ccccc1)Cc1nc2ccccc2c(=O)[nH]1` it was 1.75%.
For the compound `COc1cccc(NS(=O)(=O)c2ccc3[nH]cc(C(=O)NCCCOC(C)C)c(=O)c3c2)c1`, the “activity change, negative = inhibition” value is 1.42%.
Still for that read-out and setting: in the case of `CC(=O)N1CSCC1C(=O)O` (stereo not given) it was 4.56%; in that of `CC(NCCO)C(=O)C12CC3CC(CC(C3)C1)C2` (stereo not given), 0.832%; in that of `Cc1c(S(=O)(=O)O)ccc(N=Nc2c(O)c(C(=O)O)cc3ccccc23)c1Cl`, -2.84% [at 11.4 µM].
On the same count and under the same terms, in the case of `COc1ccc(Br)c2c1C[C@H](C(=O)O)CC2` it was 3.64% [at 11.4 µM]; in that of `OCCCNCc1ccccn1`, 3.67% [at 11.4 µM].
With `O=C(Nc1ccc(NC(=O)c2cccs2)cn1)c1ccco1`, the Potency is 5.01 µM (active).
As for `O=C1OCCC=C1[C@@H](O)CCc1ccccc1`, the activity change, negative = inhibition is 1.7% [at 11.4 µM].
Regarding `COc1cccc2sc(Nc3nc(C)c(C(C)=O)s3)nc12`, the Potency is 5.01 µM (active).
Turning to `COC(=O)c1sc(NC(=O)c2csc3c2CCCC3)nc1C`, the Potency was 10 µM (active).
Regarding `CN(C)CCCNc1c2c(c(C#N)c3nc4ccccc4n13)CCC2`, the “activity change, negative = inhibition” value was -1.09%.
Same read-out and setting: the value for `CC(C)c1nc(-c2ccccn2)no1` was -1.32%; that for `CCOc1ccc(NCCC(=O)c2ccc3c(c2)OCO3)cc1` was -2.15%.
Still for that read-out and setting: the value for `CC(C)CCNC(=O)C(C)N(C(=O)Cn1nnc(-c2ccc(F)cc2)n1)C1CCCC1` (stereo not given) was 0.388%; that for `O=C(O)c1ccc(C(=O)O)c2c(C(=O)O)ccc(C(=O)O)c12` was -2.88% [at 11.4 µM]; that for `CCN(CC)C(=O)CCC(=O)Nc1ccc(C(=O)OC)cc1` was 1.03%.
For the compound `Cc1ccsc1C(=O)OCC(=O)c1cc(C)n(CC2CCCO2)c1C` (stereo not given), the Potency is 1 µM (active).
Regarding `O=C(Nc1ccc(Oc2ccccc2)cc1)c1ccco1`, the Potency was 15.8 µM (active).
On to `Cc1ccc(C(=O)N2CCCCCC2)cc1Br`, for which the “activity change, negative = inhibition” value was -0.659%.
`Cc1nc(-c2ccc(NC(=O)c3cccs3)cc2)cs1`: the Potency was 1.26 µM (active).
Take `COC(=O)c1ccc(NC(=O)C(C)N2C(=O)c3ccccc3C2=O)cc1` (stereo not given): the “activity change, negative = inhibition” value is -1.71%.
